Experimental findings from PubChem BioAssay (NCI) are described below.

Some test systems named below: DU-145 prostate; K-562 leukemia; MALME-3M melanoma; MDA-MB-231 breast; RXF 393 renal; SF-268 CNS; SF-295 CNS; SF-539 CNS; UACC-257 melanoma; M14 melanoma; HCT-15 colon; HT29 colon; SNB-75 CNS; SNB-19 CNS; U251 CNS; PC-3 prostate; SK-MEL-5 melanoma; UACC-62 melanoma; LOX IMVI melanoma; SK-MEL-28 melanoma.
Holding throughout (experiment): NCI-60 one-dose screen, 48 h (100 = growth as untreated, 0 = no growth, -100 = all killed)
Conditions in all cases: 10 µM unless noted

Structures are written as SMILES. This is part of a sample that, as a whole, favours compounds with a hit. Of some 83,000 tested, about 20% had one in any assay.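 Single-dose data. Exposure time 48 hours. Values below 10 considered active.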 A number with no mark means an inactive call. Calls of active or inactive are those of the source.

Consider `O=C1CCCN1C1CCN2CCCc3cccc1c32` (stereo not given), for which the growth in the test on DU-145 prostate is 119%; with K-562 leukemia, 109%; with MALME-3M melanoma it was 94.2%; in the test with MDA-MB-231 breast, 101%; in the test on RXF 393 renal it was 128%; with SF-268 CNS it was 112%. Moreover, the growth was 110% in the test with SF-295 CNS; 101% in the test on SF-539 CNS; 111% with UACC-257 melanoma; 100% with M14 melanoma; 102% in the test with HCT-15 colon; 94.4% in the test on HT29 colon. In addition, the growth in the test with SNB-75 CNS is 105%; with SNB-19 CNS it was 100%; in the test with U251 CNS, 103%; with PC-3 prostate, 91.3%; in the test with SK-MEL-5 melanoma, 110%; with UACC-62 melanoma it was 93.6%. Moreover, the growth is 101% in the test with LOX IMVI melanoma and 115% in the test on SK-MEL-28 melanoma.
With `Cc1ccccc1C1CC(=O)c2ccccc2C1C` (stereo not given), the growth with DU-145 prostate was 109%; in the test with K-562 leukemia, 97.3%; in the test on MALME-3M melanoma, 125%; in the test on MDA-MB-231 breast it was 105%; in the test with RXF 393 renal, 109%; in the test with SF-268 CNS it was 101%. Further, the growth in the test on SF-295 CNS is 96.3%; in the test with SF-539 CNS, 93%; with UACC-257 melanoma, 103%; in the test with M14 melanoma, 90.6%; in the test on HCT-15 colon it was 96.9%; in the test with HT29 colon, 100%. Besides, the growth was 85% in the test on SNB-75 CNS; 94.5% with SNB-19 CNS; 88.5% in the test with U251 CNS; 99.4% in the test with PC-3 prostate; 105% in the test with SK-MEL-5 melanoma; 87.4% with UACC-62 melanoma. The growth was 100% in the test with LOX IMVI melanoma and 107% in the test with SK-MEL-28 melanoma.
In the case of `Oc1c(C(Nc2ccccc2Br)c2ccccc2)ccc2cccnc12` (stereo not given), the growth with DU-145 prostate is 28.8%; in the test on K-562 leukemia, 11.4%; with MALME-3M melanoma, 28.1%; with MDA-MB-231 breast, 37.7%; with RXF 393 renal, 37.6%; in the test with SF-268 CNS, 18.5%. The growth is 13.6% in the test on SF-295 CNS; 19.9% in the test with SF-539 CNS; 14.5% in the test with UACC-257 melanoma; -14.2% (active) with M14 melanoma; 26.5% in the test on HCT-15 colon; 24% with HT29 colon. Besides, the growth is 60.4% in the test on SNB-75 CNS; 31.7% in the test on SNB-19 CNS; 12.9% with U251 CNS; 48.6% in the test with PC-3 prostate; 2.41% (active) with SK-MEL-5 melanoma; -26.3% (active) in the test on UACC-62 melanoma. Moreover, the growth with LOX IMVI melanoma is 10.5%; in the test with SK-MEL-28 melanoma it was 39.2%.
As for `CC(C)CCSc1nc(Nc2ccccc2)c(C#N)c(-c2ccc(F)cc2)n1`, the growth is 82.3% with DU-145 prostate; 38.8% in the test on K-562 leukemia; 68.4% in the test on MALME-3M melanoma; 46.2% in the test on MDA-MB-231 breast; 82% with RXF 393 renal; 79.1% with SF-268 CNS. Also, the growth is 34.5% with SF-295 CNS; 52.7% in the test on SF-539 CNS; 52.7% in the test with UACC-257 melanoma; 70.1% in the test on M14 melanoma; 71.7% in the test on HCT-15 colon; 49.9% in the test on HT29 colon. Further, the growth in the test with SNB-75 CNS is 42.1%; in the test on SNB-19 CNS it was 53%; in the test on U251 CNS, 14%; with PC-3 prostate it was 59.1%; in the test with SK-MEL-5 melanoma, 96.6%; with UACC-62 melanoma, 82.4%. The values for the growth with LOX IMVI melanoma and in the test on SK-MEL-28 melanoma were 60.4% and 87.3%, respectively.
Turning to `CC(C)C/C=C/C=C/C(=O)N[C@@H](CC(N)=O)C(=O)N[C@@H]1C(=O)N[C@H](c2ccc(O)cc2)C(=O)N[C@H](CCCN)C(=O)N[C@H]([C@@H](C)O)C(=O)N[C@H](c2ccc(O)cc2)C(=O)N[C@H](c2ccc(O)cc2)C(=O)N[C@H]([C@H](C)O)C(=O)N[C@H](Cc2ccccc2)C(=O)N[C@H](CCCN)C(=O)N[C@H](c2ccc(O[C@H]3O[C@@H](CO)[C@@H](O)[C@@H](O)[C@H]3O[C@@H]3O[C@H](CO)[C@H](O)[C@H](O)[C@@H]3O)cc2)C(=O)N[C@H]([C@H](C)O)C(=O)N[C@H](c2ccc(O)cc2)C(=O)NCC(=O)N[C@H](CC(C)C)C(=O)N[C@H](C)C(=O)N[C@H](c2ccc(O)c(Cl)c2)C(=O)O[C@@H]1C(N)=O`, the growth in the test on DU-145 prostate is 90.6%; in the test on K-562 leukemia, 30.8%; with MALME-3M melanoma, 23.4%; in the test on MDA-MB-231 breast it was -4.62% (active); in the test with RXF 393 renal, 44.9%; with SF-268 CNS it was 59.9%. Besides, the growth with SF-295 CNS is 20.1%; in the test on SF-539 CNS, 4.24% (active); in the test on UACC-257 melanoma, 6.54% (active); in the test on M14 melanoma it was 44.4%; with HCT-15 colon, 70%; with HT29 colon it was 24.2%. For the same compound, the growth is 81.9% in the test on SNB-75 CNS; 21% in the test with SNB-19 CNS; -19% (active) with U251 CNS; 83.3% in the test on PC-3 prostate; 26.2% with SK-MEL-5 melanoma; -4.24% (active) in the test with UACC-62 melanoma. The growth is 36.8% with LOX IMVI melanoma and 22.8% with SK-MEL-28 melanoma.
Regarding `O=C(c1ccccc1)C1OC1C(=O)c1ccccc1` (stereo not given), the growth in the test with DU-145 prostate was 1.5% (active); in the test with K-562 leukemia it was 9.28% (active); with MALME-3M melanoma, 30.5%; with MDA-MB-231 breast it was 25.9%; with RXF 393 renal, 2.72% (active); with SF-268 CNS, 39.5%. Moreover, the growth with SF-295 CNS is 72.8%; with SF-539 CNS it was 24.5%; in the test with UACC-257 melanoma it was 40.2%; in the test with M14 melanoma, 17.3%; with HCT-15 colon, 13.1%; in the test with HT29 colon, 10% (active). In addition, the growth in the test on SNB-75 CNS was 11.1%; in the test on SNB-19 CNS, 92.9%; in the test with U251 CNS it was 28.1%; in the test with PC-3 prostate, 51%; with SK-MEL-5 melanoma it was 37.7%; in the test on UACC-62 melanoma, 46.8%. Moreover, the growth was 2.54% (active) with LOX IMVI melanoma and 49.2% in the test with SK-MEL-28 melanoma.
